Reference: PubChem BioAssay (Tox21)
Records with an inconclusive call do not appear. A call without a number means that no potency is given here. The source made the active and inactive calls. Unless noted, calls follow the shape of the dose curve; as a rule, active = well fitted curve in the direction sought with a large enough effect in the repeat runs; inconclusive = weak or mixed curves; inactive = no such curve, though single readings can be large; an effect the other way counts as inactive or inconclusive.

What was measured:
[1] = molecular target: Aryl hydrocarbon receptor (Homo sapiens) (UniProt P35869); test: qHTS assay to identify small molecule that activate the aryl hydrocarbon receptor (AhR) signaling pathway (AID 743085); conditions: HepG2 AhR-luc (HG2L7.5c1), luciferase, 24 h; series mostly up to 70.3 µM; also: nearly all actives have a fitted effect of over 15% in size; also: potency is read from the fitted curve at half-maximal effect;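 as to activation: HG2L7.5c1 human HepG2 liver cells with stably integrated DRE-driven firefly reporter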
Chain of Aryl hydrocarbon receptor (Homo sapiens) (P35869 whole entry, looked up): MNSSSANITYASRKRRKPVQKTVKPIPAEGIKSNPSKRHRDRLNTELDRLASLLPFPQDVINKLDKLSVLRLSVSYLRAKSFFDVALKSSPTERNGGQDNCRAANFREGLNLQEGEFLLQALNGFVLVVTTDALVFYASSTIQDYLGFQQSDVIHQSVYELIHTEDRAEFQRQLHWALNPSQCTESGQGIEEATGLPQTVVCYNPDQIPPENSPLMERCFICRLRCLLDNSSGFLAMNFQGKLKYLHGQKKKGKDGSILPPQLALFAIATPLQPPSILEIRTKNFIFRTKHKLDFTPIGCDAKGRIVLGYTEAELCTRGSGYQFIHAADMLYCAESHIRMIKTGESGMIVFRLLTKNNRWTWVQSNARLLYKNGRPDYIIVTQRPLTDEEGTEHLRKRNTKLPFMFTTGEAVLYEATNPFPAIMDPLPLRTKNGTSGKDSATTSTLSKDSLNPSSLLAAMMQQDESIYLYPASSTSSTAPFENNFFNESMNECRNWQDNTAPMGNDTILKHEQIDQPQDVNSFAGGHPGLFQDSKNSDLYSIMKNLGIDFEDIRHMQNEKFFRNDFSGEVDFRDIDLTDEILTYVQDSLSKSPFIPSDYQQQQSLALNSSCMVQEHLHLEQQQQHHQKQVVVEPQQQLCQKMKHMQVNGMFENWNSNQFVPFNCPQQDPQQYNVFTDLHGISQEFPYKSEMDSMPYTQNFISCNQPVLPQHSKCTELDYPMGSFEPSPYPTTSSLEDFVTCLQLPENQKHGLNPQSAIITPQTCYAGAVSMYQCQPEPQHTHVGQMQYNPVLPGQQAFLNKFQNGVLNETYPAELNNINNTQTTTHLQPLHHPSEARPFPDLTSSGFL
Summary of the method: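 A multiplexed format paired cell viability (CellTiter-Fluor fluorescence) with AhR-dependent luciferase output (ONE-Glo luminescence) in the same wells of HepG2 DRE-luc cells after 24 h compound exposure at 37C.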

[2] = qHTS assay to identify small molecule that activate the aryl hydrocarbon receptor (AhR) signaling pathway - cell viability counter screen (AID 743086); conditions: HepG2-AhR-luc viability, CellTiter-Fluor, 24 h; series mostly up to 70.3 µM;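 also: HepG2 liver cells carrying the AhR DRE luciferase reporter; nearly all actives have a fitted effect of over 45% in size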
Summary of the method: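 HepG2-AhR-luc (HG2L7.5c1) cells, 4000/well, were preincubated 5 h at 37C, exposed to compound in qHTS format for 24 hr at 37C, then given CellTiter-Fluor for 30 min; viability was read as fluorescence in the reporter wells.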

[3] = molecular target: Peroxisome proliferator-activated receptor gamma (Homo sapiens) (UniProt P37231); test: qHTS assay to identify small molecule agonists of the peroxisome proliferator-activated receptor gamma (PPARg) signaling pathway (AID 743094; active = well fitted activation curve with a large enough effect in the signal ratio in the repeat runs, not every such curve was filed as active; the % refers to the signal ratio); conditions: HEK293H PPARg-UAS-bla, beta-lactamase FRET ratio, 17 h; series mostly up to 57 µM
Chain of Peroxisome proliferator-activated receptor gamma (Homo sapiens) (P37231 whole entry, looked up): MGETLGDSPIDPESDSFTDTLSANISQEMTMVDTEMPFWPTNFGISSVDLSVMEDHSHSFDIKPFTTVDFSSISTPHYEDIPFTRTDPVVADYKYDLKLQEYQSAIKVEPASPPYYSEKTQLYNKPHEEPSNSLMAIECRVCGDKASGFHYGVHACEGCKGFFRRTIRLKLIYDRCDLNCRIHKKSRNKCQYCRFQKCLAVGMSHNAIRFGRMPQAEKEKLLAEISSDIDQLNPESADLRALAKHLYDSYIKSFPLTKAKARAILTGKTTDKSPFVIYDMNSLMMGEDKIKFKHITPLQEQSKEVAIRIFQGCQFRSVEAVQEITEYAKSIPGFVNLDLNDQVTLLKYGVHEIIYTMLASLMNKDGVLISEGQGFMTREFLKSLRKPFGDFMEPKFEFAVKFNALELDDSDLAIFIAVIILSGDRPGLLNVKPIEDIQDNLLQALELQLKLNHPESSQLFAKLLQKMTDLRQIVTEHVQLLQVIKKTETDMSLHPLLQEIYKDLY
Summary of the method: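 Fluorescence-based beta-lactamase readout in HEK293H PPARg UAS-bla cells after 17 h compound exposure (37C) and 1 h B/G FRET substrate incubation at room temperature.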

[4] = molecular target: Peroxisome proliferator-activated receptor gamma (Homo sapiens) (UniProt P37231); test: qHTS assay to identify small molecule antagonists of the peroxisome proliferator-activated receptor gamma (PPARg) signaling pathway (AID 743191; calls by dose curve; also: nearly all actives have a fitted effect of over 30% in size; also: potency is read from the fitted curve at half-maximal effect); conditions: HEK293H PPARg-UAS-bla, beta-lactamase ratio, antagonist, 17 h; series mostly up to 62.6 µM
Summary of the method: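 GeneBLAzer PPARg UAS-bla HEK293H cells carrying a UAS-driven beta-lactamase reporter were plated at 3000 cells/well, preincubated 5 h at 37C, then given compound for 17 h at 37C; LiveBLAzer B/G FRET substrate was read after 1 h at room temperature.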

[5] = qHTS assay to identify small molecule antagonists of the peroxisome proliferator-activated receptor gamma (PPARg) signaling pathway - cell viability counter screen (AID 743194); conditions: PPARg-bla HEK293H viability, CellTiter-Glo luminescence, 17 h, co-treated with 50 nM rosiglitazone; series mostly up to 62.6 µM; also: nearly all actives have a fitted effect of over 55% in size
Summary of the method: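 PPARg-UAS-bla HEK293H cells were plated, rested 5 h at 37 C, then treated with compounds plus rosiglitazone (50 nM final) for 17 h at 37 C; viability was then read by CellTiter-Glo luminescence after 30 min at room temperature.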

[6] = qHTS assay for small molecule agonists of the antioxidant response element (ARE) signaling pathway (AID 743202; active = well fitted activation curve with a large enough effect in the signal ratio in the repeat runs, not every such curve was filed as active; the % refers to the signal ratio; also: potency is read from the fitted curve at half-maximal effect); conditions: HepG2 ARE-bla reporter, beta-lactamase FRET, 16 h; series mostly up to 73.3 µM
Summary of the method: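 Steps: seed ARE-bla HepG2 cells (2,000/well); incubate 5 h at 37 C; add compounds by pin tool; incubate 16 h at 37 C; add FRET substrate; read fluorescence after 2 h at RT.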

[7] = qHTS assay for small molecule activators of the heat shock response signaling pathway - cell viability counter screen (AID 743209); conditions: HSE-bla HeLa viability, CellTiter-Glo luminescence, 5 h; series mostly up to 62.6 µM; also: nearly all actives have a fitted effect of over 50% in size
Summary of the method: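 To flag cytotoxic compounds, HSE-bla HeLa cells plated at 1500 cells/well were dosed for 5 h at 37 C, followed by the reporter FRET read and then CellTiter-Glo, with luminescence recorded 30 min after reagent addition.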

[8] = qHTS assay for small molecule activators of the heat shock response signaling pathway (AID 743210; active = well fitted activation curve with a large enough effect in the signal ratio in the repeat runs, with a control signal flat, not every such curve was filed as active; the % refers to the signal ratio;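 also: HeLa cells with beta-lactamase reporter driven by heat shock elements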); conditions: HeLa HSE-bla reporter, beta-lactamase ratio, 5 h; series mostly up to 62.6 µM
Summary of the method: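 Activation of heat shock element-controlled beta-lactamase expression is measured in HeLa cells by LiveBLAzer FRET fluorescence, with compound exposure lasting 5 h at 37 C and substrate loading 2.5 h at room temperature.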

[9] = qHTS assay to identify small molecule agonists of the peroxisome proliferator-activated receptor delta (PPARd) signaling pathway - cell viability counter screen (AID 743211); conditions: PPARd-bla HEK293H viability, CellTiter-Glo luminescence, 17 h; series mostly up to 62.6 µM; also: nearly all actives have a fitted effect of over 55% in size
Summary of the method: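 Tox21 library compounds, delivered in DMSO, were incubated 17 h with PPARd-bla HEK293H cells; cytotoxicity was taken from CellTiter-Glo luminescence read 30 min after reagent addition.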

[10] = qHTS assay for small molecule agonists of the antioxidant response element (ARE) signaling pathway - cell viability counter screen (AID 743203; calls by dose curve; also: nearly all actives have a fitted effect of over 55% in size); conditions: ARE-bla HepG2 viability, CellTiter-Glo luminescence, 16 h; series mostly up to 73.3 µM
Summary of the method: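 Parallel cytotoxicity read-out for the ARE-bla screen: HepG2 reporter cells, 16 hrs with compounds, then CellTiter-Glo luminescence.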

Row | Structure (SMILES) | Potency [1] | Potency [2] | outcome [3] | Potency [4] | outcome [5] | Potency [6] | outcome [7] | outcome [8] | outcome [9] | outcome [10]
1 | CCCCCCCCCCCCOC(C)=O | inactive | inactive | inactive | inactive | inactive | inactive | inactive | inactive | inactive | 
2 | O=C(Oc1ccccc1C(=O)O)c1ccccc1O | inactive | inactive | inactive | inactive | inactive | inactive | inactive | inactive | inactive | inactive
3 | CCCCC(CC)COC(=O)c1ccccc1 (centres undefined) | inactive | inactive | inactive | inactive | inactive | inactive | inactive | inactive | inactive | inactive
4 | CC(=O)N(CC(O)CO)c1c(I)c(C(=O)NCC(O)CO)c(I)c(C(=O)NCC(O)CO)c1I (centres undefined) | inactive | inactive | inactive | inactive | inactive | inactive | inactive |  |  | inactive
5 | Cc1ccccc1C(=O)N1CC/C(=N\OS(=O)(=O)O)c2ccc(Cl)cc21 | inactive | inactive | inactive | inactive | inactive | inactive | inactive |  | inactive | inactive
6 | C=C(C)C(=O)OCCCCCCOC(=O)C(=C)C | inactive | inactive | inactive | inactive | inactive | inactive | inactive |  | inactive | inactive
7 | CCC(C)N (centres undefined) | inactive | inactive | inactive | inactive | inactive | inactive | inactive | inactive | inactive | inactive
8 | NS(=O)(=O)c1cc2c(cc1Cl)NC(CC1CCCC1)NS2(=O)=O (centres undefined) | inactive | inactive | inactive | inactive | inactive | inactive |  | inactive | inactive | inactive
9 | O=c1[nH]c(=O)c2ccccc2o1 | inactive | inactive | inactive | inactive | inactive | inactive |  | inactive | inactive | inactive
10 | O=P(O)(O)OCC(O)CO (centres undefined) | inactive | inactive | inactive | inactive | inactive | inactive | inactive |  | inactive | 
11 | CCCCC/C=C/CC(=O)OC | inactive | inactive | inactive | inactive | inactive | inactive | inactive |  | inactive | inactive
12 | O=CN1CCOCC1 | inactive | inactive | inactive | inactive | inactive | inactive | inactive |  | inactive | inactive
13 | CCCO | inactive | inactive | inactive | inactive | inactive | inactive | inactive | inactive | inactive | inactive
14 | CCCCCC1Nc2cc(C(F)(F)F)c(S(N)(=O)=O)cc2S(=O)(=O)N1 (centres undefined) | inactive | inactive | inactive | inactive | inactive | inactive | inactive | inactive | inactive | inactive
15 | CCCC(C)CC (centres undefined) | inactive | inactive | inactive | inactive | inactive | inactive | inactive | inactive | inactive | inactive
16 | CNC(=O)NC | inactive | inactive | inactive | inactive | inactive | inactive |  | inactive | inactive | inactive
17 | COc1ccc(/C=N/NC(=O)c2ccncc2)cc1OC | 2.66 µM (active) | inactive | inactive | inactive | inactive | inactive | inactive |  | inactive | 
18 | CC(C)CCO | inactive | inactive | inactive | inactive | inactive | inactive | inactive | inactive | inactive | inactive
19 | FC(F)(F)/C(=N\OCC1OCCO1)c1ccc(Cl)cc1 | inactive | inactive | inactive | inactive | inactive | inactive | inactive | inactive | inactive | inactive
20 | OC(CCN1CCCCC1)(c1ccccc1)c1ccccc1 | 21.1 µM (active) | inactive | inactive | inactive | inactive | inactive | inactive | inactive | inactive | inactive
21 | O=C(Nc1cccc(C2=NCCN2)c1)Nc1cccc(C2=NCCN2)c1 | inactive | inactive | inactive | inactive | inactive | inactive | inactive |  |  | inactive
22 | O=C1c2ccccc2-c2ccccc21 | inactive | inactive | inactive | inactive | inactive | inactive | inactive | inactive | inactive | inactive
23 | CC(C)C(=O)c1ccccc1 | inactive | inactive | inactive | inactive | inactive | inactive | inactive | inactive | inactive | 
24 | CCN1CN(CC)CN(CC)C1 | inactive | inactive | inactive | inactive | inactive | inactive | inactive | inactive |  | inactive
25 | COCC(=O)Nc1c(I)c(C(=O)NCC(O)CO)c(I)c(C(=O)N(C)CC(O)CO)c1I (centres undefined) | inactive | inactive | inactive | inactive | inactive | inactive | inactive | inactive | inactive | inactive

Row | Structure (SMILES) | Potency [1] | Potency [2] | outcome [3] | Potency [4] | outcome [5] | Potency [6] | outcome [7] | outcome [8] | outcome [9] | outcome [10]
26 | CCOC(=O)CC#N | inactive | inactive | inactive | inactive | inactive | inactive | inactive | inactive | inactive | inactive
27 | CCOc1ccc(NC(=O)OC(C)C)cc1OCC | inactive | inactive | inactive | inactive | inactive | inactive |  | inactive | inactive | inactive
28 | NC(Cc1c[nH]c2ccccc12)C(=O)O (centres undefined) | 21.2 µM (active) | inactive | inactive | inactive | inactive | inactive | inactive | inactive | inactive | inactive
29 | CC(C)(CO)[C@@H](O)C(=O)NCCCO | inactive | inactive | inactive | inactive | inactive | inactive | inactive | inactive | inactive | inactive
30 | CC(=O)Nc1ccc(C)cc1 | inactive | inactive | inactive | inactive | inactive | inactive | inactive | inactive | inactive | inactive
31 | C=C[C@@H](C)CCC=C(C)C | inactive | inactive | inactive | inactive | inactive | inactive | inactive | inactive | inactive | inactive
32 | O=C(O)CCNC(=O)c1ccccc1 | inactive | inactive | inactive | inactive | inactive | inactive | inactive | inactive | inactive | inactive
33 | CC(C)COC(=O)CCCCC(=O)OCC(C)C | inactive | inactive | inactive | inactive | inactive | inactive |  | inactive |  | inactive
34 | CCCCC[Si](OCC)(OCC)OCC | inactive | inactive | inactive | inactive | inactive | inactive | inactive |  | inactive | inactive
35 | CCOC(=O)CCCCCCCCC(=O)OCC | inactive | inactive | inactive | inactive | inactive | inactive | inactive | inactive | inactive | inactive
36 | OC[C@@H](O)[C@H](O)[C@@H](O)[C@@H](O)CO | inactive | inactive | inactive | inactive | inactive | inactive | inactive | inactive | inactive | inactive
37 | CCCCCCCCCCCCC1CO1 (centres undefined) | inactive | inactive | inactive | inactive | inactive | inactive |  | inactive | inactive | inactive
38 | O=C(O)C(=O)Nc1cccc(-c2nn[nH]n2)c1 | inactive | inactive | inactive |  | inactive | inactive | inactive | inactive | inactive | inactive
39 | CC(CC(=O)O)CC(C)(C)C (centres undefined) | inactive | inactive | inactive |  | inactive | inactive | inactive | inactive | inactive | inactive
40 | CCN(CCO)c1cccc(C)c1 | inactive | inactive | inactive |  | inactive | inactive | inactive | inactive | inactive | inactive
41 | Oc1ccccc1Cc1ccccc1O | inactive | inactive | inactive | 30.9 µM (active) |  | 38.6 µM (active) | inactive | inactive |  | inactive
42 | O=C(O)c1ccccc1C(=O)Nc1ccc(S(=O)(=O)Nc2nccs2)cc1 | inactive | inactive | inactive | inactive |  | inactive | inactive | inactive | inactive | inactive
43 | CCC(=O)OCCC(C)CCC=C(C)C (centres undefined) | inactive | inactive | inactive | inactive | inactive |  | inactive | inactive | inactive | inactive
44 | Nc1cc(C(=O)O)ccc1Cl | inactive | inactive | inactive |  | inactive | inactive | inactive | inactive | inactive | inactive
45 | CCCCCCCCCCC | inactive | inactive | inactive | inactive | inactive |  | inactive | inactive | inactive | inactive
46 | Cc1oc(=O)oc1CN1CCN(c2cc3c(cc2F)c(=O)c(C(=O)O)c2n3C(C)S2)CC1 (centres undefined) | inactive | inactive | inactive | inactive | inactive |  | inactive | inactive | inactive | inactive
47 | Cc1ccccc1C | inactive | inactive | inactive |  | inactive | inactive | inactive | inactive | inactive | inactive
48 | CCCOCCOCCOCCO | inactive | inactive | inactive | inactive |  | inactive | inactive |  | inactive | 
49 | Cc1cccc(C(=O)O)c1[N+](=O)[O-] | inactive | inactive | inactive | inactive | inactive |  |  |  | inactive | inactive
50 | CCS(=O)(=O)CCn1c([N+](=O)[O-])cnc1C | inactive | inactive | inactive |  | inactive | inactive | inactive | inactive | inactive | inactive
